Laboratory results: PubChem BioAssay (NCI)
About 83,000 compounds went through this panel and 20% of them were active in at least one assay; those are over-represented in the sample as a whole.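 Step 1: grow cells in 96-well plates. Step 2: add test compound at a single concentration. Step 3: incubate 48 h. Step 4: record percent growth.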 Unmarked numbers belong to inactive results. The source made the active and inactive calls. Rule for the calls: active = growth percent below 10; inactive = the rest.

Each molecule was assayed on HS 578T breast (assay: NCI-60 one-dose screen, 48 h (100 = growth as untreated, 0 = no growth, -100 = all killed)). Conditions: 10 µM unless noted.

SMILES	growth
NS(=O)(=O)c1ccc(Nc2nc(N/N=C/c3ccc(F)cc3)nc(Nc3ccccc3)n2)cc1	40.6%
COc1ccc(-c2cc(-c3ccc(Cl)cc3)nc3nc(N)nn23)cc1	109%
COc1ccc(Cn2cc3c(c2-c2cc(OC)c(OC)c(OC)c2)CCCc2cnoc2-3)cc1	22.1%
CN(c1ccc(F)cc1)S(=O)(=O)c1ccc(-c2cnc(C3CC3)o2)cc1	37.4%
COC[C@]12CC[C@@H](C)[C@H](C)[C@H]1C1=CC[C@@H]3[C@@]4(C)CCCNC(C)(C)[C@@H]4CC[C@@]3(C)[C@]1(C)CC2	74.3%
C=C(C)[C@@H]1CC[C@]2(C(=O)ON)CC[C@]3(C)[C@H](CC[C@@H]4[C@@]5(C)C/C(=C/c6ccc(Br)cc6)C(=O)C(C)(C)[C@@H]5CC[C@]43C)[C@@H]12	88.2%
CN(c1ccc(Br)cc1)S(=O)(=O)c1ccc(-c2cnc(C3CC3)o2)cc1	35.8%
CCCCCCNC(=O)Oc1ccc(/C(=C(\C)c2ccc(Cl)cc2)c2ccc(OCCN(C)C)cc2)cc1	80.6%
C=C(C)[C@@H]1CC[C@]2(COS(C)(=O)=O)CC[C@]3(C)[C@H](CC[C@@H]4[C@@]5(C)CCCNC(C)(C)[C@@H]5CC[C@]43C)[C@@H]12	91.4%
O=C(NNc1nc2cc(F)ccc2n2cncc12)c1cnccn1	71.8%
CN1CCN(c2ccc3c(C(N)=O)c(NC(=O)c4ccc(C(C)(C)C)cc4)sc3c2)CC1	91.2%
NC(=O)C(=Cc1ccc(Cl)cc1)C(N)=O	89.7%
CCN1C(=O)N(CC)C2SC(N/N=C/C=C/c3ccccc3OC)=NC21 (centres undefined)	27.1%
CC(=O)C1=NN(c2ccc(Cl)cc2)C(=O)CN1C	107%
CCOC(=O)c1c(NCC(=O)Nc2ccc(Br)cc2)sc2c1CCCC2	57.5%
CN1CCN(c2ccc3c(c2)nc(NNC(=O)c2ccncn2)c2cccn23)CC1	71.3%
CCOc1c(C#N)c(Nc2ccc(S(N)(=O)=O)cc2)c(C#N)c2nnc(C)n12	102%

SMILES	growth
O=c1[nH]c(CNc2ccc(NCc3c(-c4ccccc4)no[n+]3[O-])cc2)nc2c1cnn2-c1ccccc1	85.8%
C#CCOc1ccc(C(Nc2ccc(Cl)cc2)c2nnnn2C2CCCCC2)cc1 (centres undefined)	79.9%
COc1cc(/C=N/Nc2ccnc3cc(Cl)ccc23)cc(OC)c1O	-38.8% (active)
COc1cc(C(=O)C[n+]2ccc3ccccc3c2)cc(OC)c1OC	94%
Cc1ccc(NC(=O)c2ccc(CN3CCN(C)CC3)c(I)c2)cc1Oc1ccc(-c2[nH]nc3ncnc(N)c23)cc1	66.2%
COc1ccc(Cn2cc3c(c2-c2ccccc2)CCCc2cnoc2-3)cc1	64.9%
N#Cc1c(NC(=O)c2ccc(F)c(Cl)c2)sc2c1CCC(=O)C2	-2.33% (active)
c1ccc(-c2c(-c3ccccc3)[n+](Cc3ccc4ccccc4c3)c(-c3ccccc3)n2Cc2ccc3ccccc3c2)cc1	-50.4% (active)
CCOC(=O)C1=C(C)N=C2Sc3ccccc3N2C1c1ccccc1 (centres undefined)	93.5%
CCn1c2ccc(/C=N/NS(=O)(=O)CCN(C)C)cc2c2cc(/C=N/NS(=O)(=O)CCN(C)C)ccc21	91.1%
Cn1cc2c(c1)-c1c(sc3nc(-c4ccc(NC(=O)Nc5cc(C(C)(C)C)on5)cc4)cn13)CC2	-0.139% (active)
CCOC(=O)c1c(NC(=O)c2ccc(C(C)(C)C)cc2)sc2cc(OCCN3CCCCC3)ccc12	96.5%
COc1ccccc1/C=C/C=N/NC1=NC2C(S1)N(C)C(=O)N2c1ccccc1 (centres undefined)	25.5%
CC1(C)CC[C@]2(C(=O)O)CC[C@]3(C)C(=CCC4[C@@]5(C)C[C@@H](O)[C@@H]6OC(c7cccc([N+](=O)[O-])c7)OC[C@@]6(C)C5CC[C@]43C)C2C1 (some centres undefined)	94.1%
CN(C)c1ncc(/C=C2\SC(=S)N(Cc3ccccc3Cl)C2=O)s1	101%
O=C(/C=C1\C=CN(CCCCO)c2ccccc21)n1ccc2ccccc21	98.7%
C#C[C@]1(O)CC[C@H]2[C@@H]3CC=C4c5sc(Nc6nc(C)cc(OC)n6)nc5CC[C@]4(C)[C@H]3CC[C@@]21C	-6.82% (active)
